ChEMBL document CHEMBL3988442, “University of Dundee, Small-Polar-MMV Screening Library” (2021)
Hit rate of the full screen: of about 66,000 compounds, about 960 (1.5%) showed an effect of 50% or more. What follows is part of a selection rich in strong results, with near analogues and random picks from the rest.

Test system: Trypanosoma brucei
Assay: Trypanosoma brucei 72 hour study
Assay type: functional, organism-based
Set-up: scale not given: in the data most compounds retested in dose-response had high values

Cc1cc(O)c(OCC(=O)/N=c2\[nH]c(C)cs2)cn1
Percent Effect (30 µM, 30.03 µM): -14.8%

CCn1nc(C)c(-c2cncn2CCN(C)C2CCCC2)c1C.Cl
Percent Effect (30.3 µM, […]): -4.685%

COc1cc2c(c(OC)c1OC)CCN(CCN1CCCCC1)CC2
Percent Effect (30 µM, 30.03 µM): -20.4%

Cc1nn(C)c2c(=O)n(CC(=O)NCC3CCCO3)ccc12 (stereo unspecified)
Percent Effect (30 µM, 30.03 µM): -1.766%

Cc1nc(C2(O)CCCNCC2)sc1CCOc1ccccc1F.Cl (stereo unspecified)
Percent Effect (30.3 µM, […]): 74.4%

COc1ncc(-c2cc(-c3ccn(C)c3)nc(N)c2C#N)cn1
Percent Effect (30 µM, 30.03 µM): -14.16%

CCCN1C[C@H](NC(=O)c2ccccc2F)[C@@H](c2ccc(OC)cc2)C1
Percent Effect (30.3 µM, […]): -8.438%

CNc1oc(-c2ccc(S(=O)(=O)N(C)C)o2)nc1C#N
Percent Effect (30 µM, 30.03 µM): -28.85%

CN(C)S(=O)(=O)c1ccc(-c2nc(C#N)c(NC(C)(C)C)o2)o1.Cl
Percent Effect (30 µM, 30.03 µM): 94.64%

Cc1cc(NC(C)c2nnn[nH]2)n2nc(C)c(C)c2n1 (stereo unspecified)
Percent Effect (30 µM, 30.03 µM): 85.64%

FC1(F)CCN(Cc2ccncc2)CC12CCN(c1cccnc1)C2.O=C(O)C(F)(F)F.O=C(O)C(F)(F)F.O=C(O)C(F)(F)F (stereo unspecified)
Percent Effect (30.3 µM, […]): -14.72%

Cc1cc(C)c(-n2cccn2)c(CN2CCOCC(CN(C)C)C2)c1 (stereo unspecified)
Percent Effect (30.3 µM, […]): -14.72%

CC(C)c1noc(CCNC(=O)NCC2COc3ccccc3O2)n1 (stereo unspecified)
Percent Effect (30 µM, 30.03 µM): -35.89%

CC(C)C[C@H](NC(=O)Cn1ccc2c(Cl)cccc21)C(=O)O
Percent Effect (30 µM, 30.03 µM): -31.2%

Cc1cc(C)c2cc(CNC(C)C)c3nn(C)c(=O)n3c2c1
Percent Effect (30.3 µM, […]): 99.68%

Cc1cnc2c(c1NCc1ccc3c(c1)OCO3)c(=O)n(C)c(=O)n2C
Percent Effect (30 µM, 30.03 µM): -27.04%

Fc1cccc(N2CCCC3(CN(Cc4ccncc4)CCO3)C2)c1.O=C(O)C(F)(F)F.O=C(O)C(F)(F)F.O=C(O)C(F)(F)F (stereo unspecified)
Percent Effect (30 µM, 30.03 µM): 7.874%

CC(C)COc1cncc(N2CCCN(c3ncccn3)CC2)n1
Percent Effect (30.3 µM, […]): -75.77%

CNC(=O)CN(C)c1cncc(OCC(C)C)n1
Percent Effect (30 µM, 30.03 µM): -18.74%

CC(C)COc1cncc(N(C)C2CCN(c3ncccn3)CC2)n1
Percent Effect (30.3 µM, […]): 90.23%

CN(C)CCOCc1nnc2n1CCN(Cc1cccs1)CC2.O=C(O)C(F)(F)F.O=C(O)C(F)(F)F
Percent Effect (30.3 µM, […]): -17.71%

Br.Cc1ccccc1OC1CCN(CC(=O)Nc2ccn(C)n2)CC1
Percent Effect (30.3 µM, […]): 12.28%

Cc1ccccc1N1CC2(CCN(S(=O)(=O)c3ccccc3)C2)CC1=O (stereo unspecified)
Percent Effect (30.3 µM, […]): 11.6%

CCOc1cc(Cl)c(CN2CCC3(CCCNC3=O)C2)cc1OC (stereo unspecified)
Percent Effect (30.3 µM, […]): -16.79%

CCOc1cc2c(cc1CN1CCC3(CC1)CNC(=O)C3)CCC2
Percent Effect (30.3 µM, […]): -17.68%

CCOc1cc2c(cc1CN1CCC3(CCCNC3=O)C1)CCC2 (stereo unspecified)
Percent Effect (30.3 µM, […]): 98.93%

O=C(N1CCCC1)N1CCC2(CCN(Cc3ccccn3)C2=O)C1.O=C(O)C(F)(F)F (stereo unspecified)
Percent Effect (30 µM, 30.03 µM): -20.49%

CCN(CC)c1nc(Nc2cccc(C(C)O)c2)nc2ccccc12 (stereo unspecified)
Percent Effect (30 µM, 30.03 µM): 78.38%

CC(O)c1cccc(Nc2nc(NCCO)c3ccccc3n2)c1 (stereo unspecified)
Percent Effect (30 µM, 30.03 µM): 5.503%

CCN(CC)c1nc(Nc2cccc(C(=O)O)c2)nc2ccccc12
Percent Effect (30 µM, 30.03 µM): -36.54%

O=C(O)C(F)(F)F.O=C1NC2(CCN(C(=O)N3CCOCC3)CC2)CC1c1cccnc1 (stereo unspecified)
Percent Effect (30 µM, 30.03 µM): -17.56%

CN1CCOC(CNCc2c(Cl)nc3ccccn23)C1 (stereo unspecified)
Percent Effect (30 µM, 30.03 µM): -12.37%

CN1CCOC(CNCc2coc(-c3ccccc3)n2)C1 (stereo unspecified)
Percent Effect (30 µM, 30.03 µM): -39%

CN1CCOC(CNCc2coc(-c3cccc(F)c3)n2)C1 (stereo unspecified)
Percent Effect (30.3 µM, […]): 41.18%
Percent Effect (10 mM, 10 mM as filed; unlikely as a test dose): -36.07%

CN1CCOC(CNCc2coc(-c3cccs3)n2)C1 (stereo unspecified)
Percent Effect (30 µM, 30.03 µM): -23.33%

CN1CCOC(CNCc2coc(-c3cccc(Cl)c3)n2)C1 (stereo unspecified)
Percent Effect (30.3 µM, […]): 98.76%
Percent Effect (10 mM, 10 mM as filed; unlikely as a test dose): -110.4%

CN1CCOC(CNCc2coc(-c3ccccc3Cl)n2)C1 (stereo unspecified)
Percent Effect (30.3 µM, […]): 54.4%
Percent Effect (10 mM, 10 mM as filed; unlikely as a test dose): -73.24%

Cc1ccc(-c2nc(CNCC3CN(C)CCO3)co2)cc1 (stereo unspecified)
Percent Effect (30.3 µM, […]): 93.13%
Percent Effect (10 mM, 10 mM as filed; unlikely as a test dose): -9.822%

CN(C)CC1CN(Cc2coc(-c3ccccc3Cl)n2)CCO1 (stereo unspecified)
Percent Effect (30 µM, 30.03 µM): -2.77%

CN1CCOC(CNC(=O)Cc2coc(-c3ccccc3)n2)C1 (stereo unspecified)
Percent Effect (30.3 µM, […]): -0.1289%
Percent Effect (10 mM, 10 mM as filed; unlikely as a test dose): -18.77%

Cc1ccc(-c2nc(CN3CCOC(CN(C)C)C3)co2)cc1 (stereo unspecified)
Percent Effect (10 µM): 5.738%
Percent Effect (30.3 µM, […]): -1.882%

CN(C)CC1CN(Cc2coc(-c3ccc(Cl)cc3)n2)CCO1 (stereo unspecified)
Percent Effect (10 µM): -46.52%
Percent Effect (30.3 µM, […]): 62.36%

CN(C)CC1CN(Cc2coc(-c3ccccc3)n2)CCO1 (stereo unspecified)
Percent Effect (10 µM): -12.24%
Percent Effect (30.3 µM, […]): 1.121%
